Laboratory results as given in PubChem BioAssay AID1476 (National Center for Advancing Translational Sciences (NCATS), 2009).
Among all 200,000 compounds or so, about 4,500 (2.2%) were called active. About 12% were inconclusive and are not listed. Calls come from the whole dose curve; as a rule, active = well fitted inhibition curve with a large enough effect; inconclusive = small, poorly fitted or top-dose-only effect, or effect the other way; inactive = flat fitted curve, though single readings scatter. Many of the other results were omitted from the sample, so actives are more common in it than they were.
Note: nearly all actives have a fitted effect of over 40% in size.
Potency is the fitted concentration of half-maximal effect.
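Throughout, for max response, negative = inhibition: plate controls were enzyme without inhibitor for no effect and buffer without enzyme for full effect.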

The compounds below were run against Cruzipain (Trypanosoma cruzi) (UniProt P25779) (assay: qHTS Assay for Promiscuous and Specific Inhibitors of Cruzain (without detergent)). Settings: purified cruzain, Z-FR-AMC fluorescence, no detergent.
Chain of Cruzipain (Trypanosoma cruzi) (P25779 123-467 limits assumed): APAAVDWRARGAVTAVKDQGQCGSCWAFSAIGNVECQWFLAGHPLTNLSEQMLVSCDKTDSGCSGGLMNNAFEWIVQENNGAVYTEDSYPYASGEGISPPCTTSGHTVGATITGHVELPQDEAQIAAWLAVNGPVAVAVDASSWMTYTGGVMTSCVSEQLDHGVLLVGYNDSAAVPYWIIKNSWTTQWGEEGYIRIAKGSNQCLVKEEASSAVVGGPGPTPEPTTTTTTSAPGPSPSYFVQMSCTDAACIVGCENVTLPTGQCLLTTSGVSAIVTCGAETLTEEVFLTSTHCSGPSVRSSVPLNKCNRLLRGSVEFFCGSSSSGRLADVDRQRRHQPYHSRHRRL
Summary of the method: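 Detergent-free condition (0.00005% Triton X-100) in acetate buffer pH 5.5 with DTT. 1.5 nM enzyme and compound were pre-mixed 15 min, then 2 uM Z-FR-AMC substrate added; reaction progress from fluorescence change between first and third reads (60 s).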
For `CCOC(=O)N1CCc2c(sc3c2c(=O)n(Cc2ccccc2)c(=O)n3CC(=O)Nc2cccc(C)c2)C1`, the max response, negative = inhibition was -13.3% (inactive).
In the case of `O=C(CSc1oc(-c2ccco2)nc1S(=O)(=O)c1ccc(Cl)cc1)c1ccccc1`, the max response, negative = inhibition is reported as 10.2% (inactive).
In the case of `Cc1cccc(C(=O)NCCc2nc3ccccc3n2Cc2ccccc2Cl)c1`, the max response, negative = inhibition is reported as 15.2% (inactive).
With `CCN(c1ccc(Cl)cc1)S(=O)(=O)c1nnc(NC(=O)c2ccco2)s1` the max response, negative = inhibition was 3.14% (inactive).
For `CN(C(=O)c1ccc2c(c1)N(Cc1cccc(Cl)c1)C(=O)c1ccccc1S2=O)C1CCCCC1` (configuration not stated), the max response, negative = inhibition was -3.62% (inactive).
In the case of `COc1ccccc1CNC(=O)CCCCn1c(=O)c2ccccc2n(CC(=O)Nc2cc(Cl)ccc2C)c1=O`, the max response, negative = inhibition is reported as -2.88% (inactive).
For `COc1ccccc1CNC(=O)CCn1c(=O)c2ccccc2n(CC(=O)Nc2ccc(Br)cc2F)c1=O`, the max response, negative = inhibition was -7.67% (inactive).
For `COc1ccccc1N1CCN(C(=O)Cn2nnc(-c3cccs3)n2)CC1`, the max response, negative = inhibition was -5.5% (inactive).
In the case of `COc1ccccc1C1=Nc2cccc3cccc(c23)N1`, the Potency is reported as 12.6 µM (active).
In the case of `CN1CCN(c2ccc(S(=O)(=O)Nc3ccccc3)cc2[N+](=O)[O-])CC1`, the max response, negative = inhibition is reported as -3.45% (inactive).
In the case of `CCS(=O)(=O)N1Cc2ccccc2CC1C(=O)Nc1nc2ccc(F)cc2s1` (configuration not stated), the Potency is reported as 12.6 µM (active).
For `O=C(CCn1c(=O)c2sccc2n(Cc2ccc(F)cc2)c1=O)NCc1ccc2c(c1)OCO2`, the max response, negative = inhibition was 2.68% (inactive).
In the case of `O=C(NCCc1ccccc1)c1ccc2c(c1)N(Cc1ccc(F)cc1)C(=O)c1ccccc1S2(=O)=O`, the max response, negative = inhibition is reported as 2.91% (inactive).
In the case of `CCOC(=O)c1c(NC(=O)C2CCN(S(=O)(=O)c3ccc(Cl)cc3)CC2)sc2c1CCCC2`, the Potency is reported as 15.8 µM (active).
For `Cc1cc(C)c(C2C3=C(Nc4c2c(C)nn4-c2ccccn2)c2ccccc2C3=O)c(C)c1` (configuration not stated), the Potency was 12.6 µM (active).
In the case of `CN(C)c1ccc(NC(=S)N(CCc2ccccc2)C2CC(=O)N(c3c(Cl)cccc3Cl)C2=O)cc1` (configuration not stated), the Potency is reported as 15.8 µM (active).
`O=C(Nc1cc2c3c(c1)C1CCCC1CN3CC1CCCC21)c1ccc([N+](=O)[O-])cc1` (configuration not stated) was tested, and the Potency was 25.1 µM (active).
With `COc1cc(C(=O)NCC(c2ccc(Cl)cc2)N2CCOCC2)cc(OC)c1OC` (configuration not stated) the max response, negative = inhibition was 9.67% (inactive).
In the case of `CS(=O)(=O)c1ccc(-c2nnc(NC(=O)c3ccc4c(c3)OCCO4)o2)cc1`, the max response, negative = inhibition is reported as 0.217% (inactive).
With `COCCOC(=O)C1=C(C)N=c2s/c(=C\c3cccs3)c(=O)n2C1c1cccs1` (configuration not stated) the max response, negative = inhibition was 14.7% (inactive).
For `CCC(=O)N1CCc2cc(S(=O)(=O)NCCC(=O)Nc3cccc(C)c3C)ccc21`, the max response, negative = inhibition was -1.54% (inactive).
With `CC(C)Oc1c(Br)cc(Br)cc1/C=N/NC(N)=S` the Potency was 0.158 µM (active).
For `Cc1cccc(-n2ccnc2SCC(=O)Nc2cc(C(F)(F)F)ccc2Cl)c1`, the max response, negative = inhibition was -5.01% (inactive).
In the case of `Cc1ccc2nc(CNC(=O)c3ccccc3)[nH]c2c1`, the max response, negative = inhibition is reported as 6.98% (inactive).
With `Cn1nc(-c2ccccc2)c(CSc2cccc(Cl)c2)c1Cl` the max response, negative = inhibition was 2.52% (inactive).
For `CC(C)c1ccc(Cn2c(COc3ccccc3)nc3ccccc32)cc1`, the max response, negative = inhibition was -13.5% (inactive).
`Cc1ccc2nc(COc3ccccc3NC(=O)Nc3ccc(F)c(Cl)c3)cc(=O)n2c1` was tested, and the max response, negative = inhibition was 4.26% (inactive).
`COc1ccccc1CNC(=O)NCc1noc2ccc(C)cc12` was tested, and the max response, negative = inhibition was -3.84% (inactive).
For `CN(Cc1ccccc1)C(=O)c1cn(C)c2ccc(S(=O)(=O)N3CCCCC3)cc2c1=O`, the max response, negative = inhibition was -10.3% (inactive).
With `CC1=CC(=C(C#N)c2nc3ccccc3s2)C=C(C)N1c1ccc(F)cc1F` the Potency was 31.6 µM (active).
For `Cc1c(C)n(Cc2ccc(Cl)cc2)c2ccc(C(=O)N3CCN(c4ccccc4F)CC3)cc12`, the Potency was 12.6 µM (active).
For `Cc1ccc(CN2CCCn3nc(C(=O)NCc4ccccc4Cl)cc3C2=O)cc1`, the max response, negative = inhibition was 12.6% (inactive).
`O=C(COC(=O)CCc1c[nH]c(=O)[nH]1)Nc1ccccc1Cl` was tested, and the max response, negative = inhibition was -19.9% (inactive).
`Cc1nc(C)c(-c2csc(NCCc3ccccc3)n2)s1` was tested, and the max response, negative = inhibition was -11.5% (inactive).
`COc1ccc(C2Sc3ccccc3NC3=C2C(=O)c2ccccc23)c(OC)c1OC` (configuration not stated) was tested, and the max response, negative = inhibition was -2.6% (inactive).
For `O=C(COc1ccc(Cl)cc1)Nc1ccccc1OCc1cc(=O)n2ccccc2n1`, the max response, negative = inhibition was -0.406% (inactive).
`O=C(Cn1c(=O)n(-c2ccc(F)cc2)c(=O)c2sc3ccccc3c21)NC1CCCC1` was tested, and the max response, negative = inhibition was -5.91% (inactive).
For `CCOc1ccccc1NC(=O)C1CCCN(S(=O)(=O)c2cn(C)cn2)C1` (configuration not stated), the max response, negative = inhibition was -18.2% (inactive).
`COc1ccc(CCNC(=O)CCCCn2c(=O)c3ccccc3n(Cc3ccccc3)c2=O)cc1OC` was tested, and the max response, negative = inhibition was -0.815% (inactive).
`CCC(=O)N1c2ccccc2CC1C(=O)N1CCN(c2ccccc2)CC1` (configuration not stated) was tested, and the max response, negative = inhibition was 7.34% (inactive).
With `COc1ccccc1-c1noc(CSc2nnc(-c3ccccc3)n2-c2ccc(C)c(C)c2)n1` the max response, negative = inhibition was -9.67% (inactive).
In the case of `NC(=O)c1c(NC(=O)CSc2nnc(-c3ccco3)n2N)sc2c1CCCC2`, the max response, negative = inhibition is reported as -17% (inactive).
For `COc1ccc(-c2nnc(SC(=O)N3c4ccccc4Sc4ccccc43)o2)cc1`, the Potency was 31.6 µM (active).
In the case of `CCOc1ccc(CNC(=O)c2cc(-c3ccc(Cl)s3)nc3ccccc23)cc1`, the max response, negative = inhibition is reported as -5.14% (inactive).
For `O=C(Nc1nnc(SCc2ccccc2)s1)c1ccco1`, the max response, negative = inhibition was -28.7% (inactive).
`COc1ccc(-c2cc(NCc3ccc(F)cc3)n3cnnc3n2)cc1` was tested, and the max response, negative = inhibition was 6.65% (inactive).
`COc1ccccc1N1CCN(C(CNC(=O)C(=O)NCc2ccc(C)cc2)c2cccnc2)CC1` (configuration not stated) was tested, and the max response, negative = inhibition was 1.39% (inactive).
`Cc1noc(C)c1S(=O)(=O)N(CC(=O)Nc1ccc2c(c1)OCCO2)c1ccc(C(C)C)cc1` was tested, and the max response, negative = inhibition was 0.199% (inactive).
In the case of `Cc1nn(C(C)C(=O)Nc2ccc(C(C)C)cc2)c(=O)c2c1sc1ccccc12` (configuration not stated), the max response, negative = inhibition is reported as -0.208% (inactive).
With `Cc1ccc(S(=O)(=O)N(CC(=O)Nc2ccc(Cl)cc2Cl)c2ccccc2C)cc1` the max response, negative = inhibition was -29.7% (inactive).
With `O=C(NNc1c2ccccc2nc2ccccc12)c1cc2ccccc2cc1O` the Potency was 7.94 µM (active).
With `Cc1csc2nc(COC(=O)c3ccccc3NC(=O)c3ccccc3Cl)cc(=O)n12` the max response, negative = inhibition was -1.98% (inactive).
For `COc1ccc(CCNc2nc(-c3ccc(Cl)cc3)cc(C(F)(F)F)n2)cc1OC`, the max response, negative = inhibition was -3.01% (inactive).
With `COc1ccc(C(=O)Nc2nc(-c3ccc(OC)cc3)c(-c3ccc([N+](=O)[O-])cc3)s2)cc1` the Potency was 7.94 µM (active).
In the case of `Cc1ccc2c(c1)c1c(c(=O)n(-c3ccccc3)c(=O)n1CC(=O)c1ccc(Cl)cc1)n2C`, the max response, negative = inhibition is reported as 12.5% (inactive).
In the case of `CCCN1C(=O)C(O)(CC(=O)c2ccc(CC)cc2)c2cc(Br)ccc21` (configuration not stated), the max response, negative = inhibition is reported as 2.6% (inactive).
For `COc1ccc(OC)c(-c2csc(-c3c(N)c(C(=O)c4ccccc4)n4ccccc34)n2)c1`, the max response, negative = inhibition was -9.44% (inactive).
